# ANO1 activ: TMEM16A chloride channel activators or potentiators, primary screen, cell-based, HTS; HEK293 TMEM16A/YFP-H148Q/I152L, iodide quench fluorescence; active compounds read low; Anoctamin-1 (Mus musculus), Q8BHY3; B-score at 10 µM; actives 0.3% (n = 340,000);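 active = fluorescence-ratio B-score plate-corrected deviation score at least 3 library SD below zero, with starting fluorescence score within 5 deviations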;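 note: channel opened by trigger with iodide after compound preincubation; score built on the fluorescence ratio of max minus min over baseline; more negative score means more quench and so TMEM16A activation or potentiation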
# CHT inh: inhibitors of human choline transporter CHT | CHT-expressing cells, membrane potential dye, choline response; active compounds read low | B-score at 10 µM | actives 0.86% (n = 310,000) | AID 488975, 2010;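 active = B-score over 3 SD under the library average, and starting fluorescence ratio not unusually high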;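 note: choline stimulus applied at its EC90 after an EC20 pre-addition; B-score computed on integrated fluorescence ratio after choline addition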
# Target sequence (Q9GZV3 whole entry, looked up): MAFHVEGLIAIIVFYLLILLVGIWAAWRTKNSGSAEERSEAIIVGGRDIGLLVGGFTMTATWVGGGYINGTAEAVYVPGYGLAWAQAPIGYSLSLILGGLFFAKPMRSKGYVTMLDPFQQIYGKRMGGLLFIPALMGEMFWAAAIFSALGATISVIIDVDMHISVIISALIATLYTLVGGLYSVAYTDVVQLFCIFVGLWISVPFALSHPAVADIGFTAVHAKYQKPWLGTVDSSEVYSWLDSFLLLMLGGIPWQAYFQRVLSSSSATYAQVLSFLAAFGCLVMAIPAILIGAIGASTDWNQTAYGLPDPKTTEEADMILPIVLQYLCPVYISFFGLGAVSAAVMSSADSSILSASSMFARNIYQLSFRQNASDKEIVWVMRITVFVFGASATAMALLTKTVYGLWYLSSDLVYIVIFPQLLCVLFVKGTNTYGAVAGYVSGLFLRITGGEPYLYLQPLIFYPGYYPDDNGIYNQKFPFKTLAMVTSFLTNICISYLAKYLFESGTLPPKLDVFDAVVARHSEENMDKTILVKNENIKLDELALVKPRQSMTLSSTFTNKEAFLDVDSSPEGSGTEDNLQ
# TMEM16A inh: TMEM16A chloride channel inhibitors, primary screen, cell-based, HTS; actives 1.2% (n = 310,000); HEK293 TMEM16A/YFP iodide influx fluorescence, ionomycin; normalized B-score (activity score, 25-100; higher = stronger inhibition) at 10 µM;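 active = ratio plate-corrected score three or more library SD toward inhibition, starting fluorescence score within five deviations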;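 note: score derived from kinetic fluorescence span divided by baseline fluorescence per well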
# CHT allo act: CHT positive allosteric modulators, primary screen, cell-based, membrane potential dye, choline EC20. High affinity choline transporter 1 (Homo sapiens), Q9GZV3. AID 488977, 2010. CHT-expressing cells; active compounds read high; LV-AA mutant CHT in HEK293 cells. actives 0.49% (n = 310,000). B-score at 10 µM;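 active = initial fluorescence not abnormally high and integrated response B-score, plate-corrected, over 3 SD above library mean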
# CHT act confirm: CHT activators, confirmation, cell-based, membrane potential dye, duplicate; actives 91% (n = 2,500); activation, % at 10 µM; shares compounds with CHT allo act; CHT-expressing cells, membrane potential dye fluorescence (FDSS); % of choline EC20–EC90 response window; HEK293 expressing CHT LV-AA mutant; choline added at its EC20; AID 504833, 2011;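 active = primary screen active, with duplicate mean activation above negative control mean plus 3 SD, cut at about 11% in these data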
# HEK293 MP dye: membrane potential response in parental HEK293 cells, counter-screen for CHT activator project, cell-based, membrane potential dye; shares compounds with CHT allo act; membrane potential dye fluorescence (FDSS); measured after EC20 choline addition; ratio readout change at 10 µM, hits read low; actives 62% (n = 2,500);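 active = duplicate-averaged ratio beyond 3 SD from buffer wells, up or down, though filed actives are nearly all decreases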
# * = called active by the depositor; i = inactive; / = not tested or not shown. Most compounds without a hit are left out; they make up all but 2.3% or so of the library.
SMILES,ANO1 activ,CHT inh,TMEM16A inh,CHT allo act,CHT act confirm,HEK293 MP dye
CCN(CC)c1nc(N)c2c(N)nc3c(c2c1C#N)CC(c1ccccc1)O3 (stereo unspecified),i,i,i,6.54*,25.5*,i
O=C(c1ccc(Cl)cc1)c1cccc(O)c1,i,/,/,/,/,/
COC(=O)C1N[C@@H]([C@@H](NC(=O)COc2ccccc2)C(=O)NCc2ccsc2)SC1(C)C (stereo partly specified),i,i,i,i,/,/
CCOC(=O)c1c(NC(=O)Cc2ccccc2)sc2c1CCN(CC)C2,i,i,i,i,34.1*,-34.6*
CNC(=O)Cn1c(C)cc(=O)c2cccc(OC)c21,i,i,i,13*,64.4*,-89*
Cc1cc(Cn2ccnc2)c(C)cc1Cn1ccnc1,i,i,i,i,45.1*,-40.8*
CCOc1ncccc1C(=O)N1CCN(c2cc(Cl)ccc2C)CC1,i,i,i,14.5*,44.5*,i
C[n+]1cccc2c(Br)ccc([O-])c21,i,i,i,6.42*,58.0*,-47.6*
Cc1cc(C)n2nc(C(=O)Nc3ccc4c(c3)OCCO4)nc2n1,i,/,/,/,/,/
Cc1cccc(OCCCC(=O)NNC(=O)c2cccc(N(C)C)c2)c1,i,/,/,/,/,/
O=C(c1nc2ccccn2c1CN1CCCC(O)C1)N1CCN(C2CCCCC2)CC1 (stereo unspecified),i,i,i,i,74.6*,-57.3*
COCCCN1C(=O)C(=O)/C(=C(/O)c2ccccc2)C1c1ccc(N(C)C)cc1 (stereo unspecified),i,i,i,i,/,/
CCc1ccccc1N(C1=NCCCS1)S(=O)(=O)c1ccc(C(C)(C)C)cc1,i,i,i,i,/,/
Cc1nnc(N2CCC(C(=O)N3CCCCC3)CC2)c2nn(-c3ccc(Cl)cc3)c(C)c12,i,i,i,i,39.1*,i
COc1ccc(NC(=O)CSc2nc3ccccc3c(=O)n2CCCN2CCCCC2)c(OC)c1,i,i,i,11.7*,72.9*,-38.5*
Cc1ccc(S(=O)(=O)/C(C#N)=C/c2c(N3CCN(C)CC3)nc3c(C)cccn3c2=O)cc1,i,i,i,7.44*,50.4*,-45.8*
COc1ccc(/C(O)=C/C(=O)C(=O)NNC(=O)c2ccccc2)cc1,i,i,i,i,/,/
CCOC(=O)c1c(C)n(-c2ccc(C)cc2)c2ccc(O)c(CN(C)C)c12,i,i,i,8.76*,15.2*,i
CC1(C)Cc2c(C#N)c(OCC(=O)c3ccc(Cl)cc3)nc(-c3ccco3)c2CO1,i,i,i,13*,8.6,i
CN1CCN(Cc2cc(=O)oc3cc4c(cc23)CCC4)CC1,i,i,i,i,22.0*,-49.4*
COc1cc(Nc2nc3c(N)cc(C(F)(F)F)cc3nc2-c2ccccc2)cc(OC)c1OC,i,/,/,/,/,/
CCN1CCc2c(sc(NC(=O)c3ccc(S(=O)(=O)N4CCOCC4)cc3)c2C(N)=O)C1,i,i,i,7.8*,38.4*,-41*
O=C(/C=C/c1ccccc1)OCCCN=C1NS(=O)(=O)c2ccccc21,i,i,i,i,/,/
O=C(NCCCCc1ccccc1)c1cc([N+](=O)[O-])cc([N+](=O)[O-])c1,i,i,i,i,48.5*,-24.1*
NC1=Nc2cccc3cccc1c23,i,i,i,i,44.9*,-65.1*
SMILES,ANO1 activ,CHT inh,TMEM16A inh,CHT allo act,CHT act confirm,HEK293 MP dye
COc1cc(N)c(C(O)c2nccc3cc(OC)c(OC)cc23)cc1OC (stereo unspecified),i,i,i,i,69.6*,-51.3*
Cc1ccc(C)c(Cn2nnc(C(=O)Nc3ccc4c(c3)OCCO4)c2N)c1,i,i,i,i,/,/
CCOC(=O)c1c(C)n(-c2ccccc2)c2ccc(OCCN(C)C)cc12,i,i,i,i,31.4*,i
CCOc1ccc(-n2c(-c3ccccc3)c[n+]3c2CCCCC3)cc1,i,i,i,12.9*,43.7*,i
CCCCCC[N+](C)(C)CCSSCC[N+](C)(C)CCCCCC,i,i,i,i,38.0*,-45.8*
CS(=O)(=O)N(Cc1ccco1)Cc1ccccc1Cl,i,i,i,i,/,/
COc1cc(/C=C2\SC(=S)N(NS(=O)(=O)c3ccccc3)C2=O)cc(OC)c1OC,i,i,i,i,/,/
COc1ccc2nc(N(CCN(C)C)C(=O)/C=C/c3cccs3)sc2c1,i,i,i,7.18*,34.5*,-31.6*
C=CC[n+]1c(-c2ccc(Cl)cc2Cl)csc1Nc1ccc(NC(C)=O)cc1,i,i,i,13.8*,0.2,i
Cc1ccc(Cn2c(N3CCN(CCO)CC3)nc3c2c(=O)n(C)c(=O)n3C)cc1,i,i,i,i,/,/
O=C(CNS(=O)(=O)c1ccccc1)Nc1ccccc1Br,i,i,i,i,/,/
Cc1cc(C)c2c(c1)-c1cc(C)nn1C(c1ccc3c(c1)OCO3)N2 (stereo unspecified),i,i,i,i,/,/
CN1CCN(c2nc3c(c(=O)[nH]c(=O)n3C)n2CCSc2nnnn2-c2ccccc2)CC1,i,i,i,8.19*,58.7*,-67.8*
COc1cc(NC(=O)C/C(C)=N/NC(=O)C(OC)c2ccccc2)c(OC)cc1Cl (stereo unspecified),i,i,i,i,/,/
COc1ccc(Cl)cc1NC(=S)NCc1ccccn1,i,i,i,i,/,/
CCN(CC)CCn1c(=N)n(CC(O)COc2ccccc2)c2ccccc21 (stereo unspecified),i,i,i,7.25*,21.1*,i
c1ccc2c(c1)nc1n2CCN1CCNC1CCCCC1,i,i,i,i,/,/
CC1=N/C(=C/c2cc(Br)cc(Br)c2O)C(=O)O1,i,i,i,i,/,/
Cc1ccccc1Cn1c(=N)n(CC(O)c2ccco2)c2ccccc21 (stereo unspecified),i,i,i,i,/,/
COC(=O)Cc1cc(=O)n2[nH]c(C)c(-c3ccccc3)c2n1,i,i,i,i,/,/
Cc1cc(C)c(OCCCCN2CCC(C)CC2)c(Br)c1,i,i,i,i,/,/

# Screens from PubChem BioAssay.
